From PubChem
Shown are actives, neighbours in structure and some others; about 8.7% of the full set was active somewhere.
Pf growth 48h = P. falciparum growth inhibition at 48 hours (one generation) | 310,000 tested, 5.9% active | AID 504832 | Potency, µM (series often up to 28.7 µM), for the others: top-dose activity change, negative = inhibition, most hits filed as inhibitors | P. falciparum luciferase growth in erythrocytes, 48 h
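Cell-based growth assay: transgenic P. falciparum expressing firefly luciferase, cultured in red cells within RPMI 1640 containing 0.5% w/v Albumax, 24 mM bicarbonate and gentamycin. A drop in luciferase activity indicates inhibition.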
VACV Venus inh = vaccinia inhibition (Venus reporter); 330,000 tested, 0.46% active; Potency, µM (titrated, usually from 36.5 µM), inactives show at the top dose activity change, negative = inhibition, hits mostly inhibitors; Vaccinia virus Venus reporter expression, fluorescence; AID 720580; calls by dose curve; tested in A549 cells; note: nearly all actives have a fitted effect of over 30% in size
Pf growth 96h = P. falciparum growth inhibition at 96 hours | P. falciparum luciferase reporter growth, 96 h | Potency, µM (top dose mostly 28.7 µM), for the others: at the highest dose activity change, negative = inhibition, actives largely listed as inhibitors | 320,000 tested, 6.9% active
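Infected RBCs, 2% Hct / 0.05% parasitemia final; luciferase-reporter P. falciparum; cpd 96 h, 37 C, 5% CO2; luciferase detection reagent; luminescence.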
AMA1 RON2 block = disrupts binding of P. falciparum AMA1 to RON2 | Potency, µM (series often up to 58.2 µM), for inactives: at the top dose activity change, negative = inhibition, most hits filed as inhibitors | AlphaScreen AMA1-biotinylated RON2 peptide binding | AID 720542 | 360,000 tested, 0.2% active;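 note: 0% = vehicle wells and -100% = peptide control; nearly all actives have a fitted effect of over 45% in size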
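AMA1 (3D7) with his tag at 25 nM final met compounds first, then biotinylated RON2 peptide at 25 nM; detection used donor plus acceptor beads, 10 µg/mL apiece, read by AlphaScreen after 30 min at room temperature.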
Vaccinia mCherry = vaccinia inhibition (mCherry reporter) | Vaccinia virus mCherry reporter infection, fluorescence | Potency, µM (titrated, usually from 36.5 µM), for inactives: at the highest dose activity change, negative = inhibition, usual class: inhibitors | 310,000 tested, 0.63% active | AID 720579; calls by dose curve; tested in A549 cells; note: nearly all actives have a fitted effect of over 35% in size
* hit, by the source's call; i = inactive; ? = inconclusive; · = no result given; [ ] = another dose, or the depositor's remark. Unless noted, calls come from the whole dose curve; as a rule, active = well fitted curve in the direction sought with a large enough effect; inconclusive = small, poorly fitted or top-dose-only effect, or another doubt; inactive = no such curve, though single readings can be large; an effect the other way counts as inactive or inconclusive. Unless noted, % is set by controls: 0 for no effect and ±100 for the full control effect; potency is the fitted concentration of half-maximal effect.

SMILES | Pf growth 48h | VACV Venus inh | Pf growth 96h | AMA1 RON2 block | Vaccinia mCherry
CCC(C)n1c(=O)c2sccc2n2c(CCCC(=O)N3CCN(c4ccccc4)CC3)nnc12 (stereo not given) | · | -13% | · | · | -12%
C=CCNC(=O)CC1C(=O)NCCN1Cc1c(F)cccc1Cl (stereo not given) | 24% | · | ? | 16% | ·
N#Cc1c(-c2ccc(Cl)cc2)ccnc1N1CCOCC1 | ? | -27% | 4.7µM* | 26% | i
O=S(=O)(N[C@H]1C[C@@H](NS(=O)(=O)OCC(Cl)(Cl)Cl)C2CCCCC21)OCC(Cl)(Cl)Cl (stereo not given in full) | 17% | 10µM* | -23% | -2% | ?
COc1ccc(NC(=O)CSc2nc(-c3ccc(F)cc3)c3cccc(C)c3n2)cc1 | · | -18% | · | · | -11%
O=C(N/C(=C\c1cccs1)C(=O)N1CCCCCC1)c1ccccc1 | ? | -8% | 9.3µM* | -4% | i
C#CCOc1ccccc1/C=N/NC(=O)c1ccccc1OCc1ccccc1 | ? | · | 10µM* | 25% | ·
CCN(C(=O)COC(=O)c1c(-c2ccccc2)noc1C)c1c(N)n(Cc2ccccc2)c(=O)[nH]c1=O | ? | -14% | ? | 17% | -17%
COc1cccc(C2(c3cccc(OC)c3)CC2C(=O)Nc2cccc3ccccc23)c1 (stereo not given) | 9.3µM* | -2% | 5.2µM* | -7% | -18%
Cc1cc(C(=O)Nc2cccc3ccccc23)n(-c2ccccc2)n1 | -13% | -6% | 3.3µM* | 9% | -13%
COc1ccc(Cl)cc1NC(=O)CSC1=Nc2ccccc2C2=NC(CCC(=O)NCc3ccco3)C(=O)N12 (stereo not given) | · | -10% | · | · | -2%
CC(C)C[C@@H](CN=[N+]=[N-])N1CCN(CCc2ccccc2)CCC1=O | · | -18% | · | · | i
CCCc1nc2cccnc2n1C1CCN(C(=O)Cn2nccc2C)CC1 | · | -9% | · | · | -10%
CCOc1ccc(OCc2ccc(C(=O)N3CCCC3)o2)cc1 | -7% | -18% | 63% | 18% | -2%
O=C(NCC1Cc2cccc(-c3cccnc3)c2O1)c1cc(-c2ccccc2)n[nH]1 (stereo not given) | · | -16% | · | · | i
COc1ccc(C2NC(=O)CS2)cc1OC (stereo not given) | 7% | -25% | -21% | -7% | -4%
Cc1cc(N2CCN(c3ccccc3)CC2)n2c(n1)nc1ccccc12 | 5.9µM* | · | ? | 6% | ·
COc1ccccc1CNC(=O)c1ccc2c(c1)nc(C)n2-c1cccc(C)c1 | · | -9% | · | · | -11%
CCOC(=O)C1CCCN(C(=O)c2cc3cc4ccc(OC)cc4nc3o2)C1 (stereo not given) | -19% | · | 48% | 5% | ·
CCCc1ccc2oc(C(=O)N(C)Cc3cnccn3)c(C)c2c1 | 2% | · | 10µM* | 7% | ·
CCOc1ccc(N2CC(C(=O)Nc3ccc(F)cc3F)CC2=O)cc1 (stereo not given) | -9% | -2% | 9.3µM* | 4% | -6%
COCCn1c(SCC(=O)N2CCCCC2)nc2c([nH]c3ccccc32)c1=O | 12µM* | · | ? | 0% | ·
CSc1nc(N(C)NC(=O)c2ccc(F)cc2)c2ccccc2n1 | 2.1µM* | ? | 2.3µM* | -12% | ·
CCCCCC(=O)NC(=S)NC1C2CC3CC(C2)CC1C3 (stereo not given) | 4.7µM* | -17% | 3.7µM* | 25% | -3%
CSc1ccc(NC(=O)NCCCN2CCC(Cc3ccccc3)CC2)cc1 | 8.3µM* | · | ? | -15% | ·
SMILES | Pf growth 48h | VACV Venus inh | Pf growth 96h | AMA1 RON2 block | Vaccinia mCherry
COCC(C)NCc1cccc(OC)c1OC (stereo not given) | 55% | -10% | 49% | -16% | -22%
CC(C)c1nc(C(=O)N2CCOc3ccc(CN4CCN(c5ccccn5)CC4)cc3C2)cs1 | · | -26% | · | · | -3%
CCOc1ccc(NC(=O)[C@@H](c2ccccc2)N2Cc3ccccc3C2=O)cc1 | · | -12% | · | · | -13%
Cc1ccc2ccccc2[n+]1CCCCI | · | -9% | · | · | -9%
CC(C)N(C(=O)CSc1nc(Cc2ccccc2)nc2ccccc12)C(C)C | 10µM* | · | -2% | 4% | ·
CCS(=O)(=O)N1CC(=O)N(c2ccccc2C)C(C)(C(=O)NC2CCCCC2)C1 (stereo not given) | · | -7% | · | · | -8%
Cc1c(C(=O)N(Cc2ccc(N(C)C)cc2)CC2CCCO2)oc2ccccc12 (stereo not given) | -21% | -6% | 4.1µM* | ? | -8%
Cc1cccc(NC(=O)/C(=C\c2cccs2)NC(=O)c2ccccc2)c1 | ? | -22% | 239% | -2% | -2%[1.46 µM]
COc1ccccc1C(CC(=O)Nc1ccccc1C)c1ccc(OC(C)C)cc1 (stereo not given) | 15µM* | -30% | ? | -3% | i
CCN(CC)CCNc1ncnc2c1sc1nc(N3CCCC3)c3c(c12)CC(C)(C)OC3 | 10µM* | ? | 5% | -13% | ?
CCCn1c2ccccc2c2cnn(CC(=O)Nc3cccc(C(=O)OCC)c3)c(=O)c21 | · | -11% | · | · | -1%
Cc1c(C(=O)N2CCC(Cc3ccccc3)CC2)sc2ncnc(NCc3ccccn3)c12 | · | -16% | · | · | -24%
CSc1ccccc1NC(=O)CN(c1cccc(C)c1)S(C)(=O)=O | -21% | -19% | · | 0% | -12%
CCC(C(=O)Nc1ccc(C)c(C)c1)n1c(=O)c(C(F)(F)F)nc2ccccc21 (stereo not given) | · | -8% | · | · | -2%
Cc1cc(C)c(C)c(S(=O)(=O)N2CCN(c3ccccn3)CC2)c1C | -3% | · | -2% | 15% | ·
CCCN1CCN(c2ncnc3sc(C(=O)Nc4c(C)cc(C)cc4C)c(C)c23)CC1 | · | -23% | · | · | -13%
O=C(Nc1nnc(-c2ccccc2)o1)NC1CCCCC1 | 12µM* | · | 3.7µM* | 51% | ·
COc1ccc2[nH]c(=O)c(C(=O)O)cc2c1 | -7% | -3% | 0% | 25% | -5%
COc1ccc(C)cc1NC(=O)n1ncc2cc(Cl)ccc21 | 11% | · | 3.3µM* | 1% | ·
Cc1cc(C(=O)NCC2CCC3(CCN(Cc4cccc(F)c4F)CC3)O2)n(C)n1 (stereo not given) | · | -23% | · | · | -3%
COc1cc(/C=N/NC(=O)c2cc(C34CC5CC(CC(C5)C3)C4)[nH]n2)ccc1O | ? | ? | 12µM* | 9% | -26%
O=C(NCC(=O)N(c1ccc(Cl)cc1)C(C(=O)NC1CCCC1)c1ccncc1)c1ccco1 (stereo not given) | -11% | 9% | 9% | 3% | i
CCOc1cc(S(=O)(=O)N(Cc2ccccc2)Cc2ccccc2)c(OCC)cc1-n1cnnn1 | ? | -5% | 6.6µM* | -2% | -13%
ClCC1=Nc2cccc3cccc(c23)N1 | 4.1µM* | · | 4.7µM* | · | ·
CCOC(=O)c1ccc(NC(=O)CC2C(=O)N(c3ccc(F)cc3)C(=O)N2Cc2ccc(C)cc2)cc1 (stereo not given) | · | -12% | · | · | -6%
O=C(COc1ccccc1C(=O)Nc1ccccc1)Nc1cccc([N+](=O)[O-])c1 | · | -30% | · | · | ?
